For orientation: AC50 means the midpoint of the concentration-response curve, whichever way the signal moves.

Values joined by “and” are separate entries in the source; they are usually repeats but may differ in a detail not shown here. Equal values may be shown once. Active and inactive are the calls of the source. How the source made its calls: active means hit-call score of the fitted dose curve at least 0.9, where 1 is the maximum; inactive means score below 0.9.

Read-out in the experiment: CD38, CD38 (gene 952)
The experiment can be described thus: BSK_SAg_CD38: BioMAP Diversity Plus: SAg Assay for CD38 Biomarker Activity (AID 2283087). Conditions: primary human HUVEC with PBMC; actives raise or lower the signal. The method, then: BSK_SAg is a cell-based, multiplexed-readout assay that uses umbilical vein endothelium and peripheral blood mononuclear cells, a human vascular primary cell co-culture, with measurements taken at 24 hours after chemical dosing in a 96-well plate.BSK_SAg_CD38 is one of 10 assay component(s) measured or calculated from the BSK_SAg assay. It is designed to make measurements of enzyme-linked immunosorbent assay, a form of binding reporter, as detected with fluorescence intensity signals by Enzyme-linked immunosorbent assay technology.Data from the assay component BSK_SAg_CD38 was analyzed into 1 assay endpoint. This assay endpoint, BSK_SAg_CD38, was analyzed with bidirectional fitting relative to DMSO as the negative control and baseline of activity. Using a type of binding reporter, gain or loss-of-signal activity can be used to understand changes in the signaling as they relate to the gene CD38. Furthermore, this assay endpoint can be referred to as a primary readout, because this assay has produced multiple assay endpoints where this one serves a signaling function. To generalize the intended target to other relatable targets, this assay endpoint is annotated to the cytokine intended target family, where the subfamily is other cytokine.
The levels of cell surface (or secreted, indicated by the prefix "s") biomarker endpoints were measured by ELISA. Overt cytotoxicity to cells in confluent adherent cultures (all systems other than the BT system) was assessed by measuring total protein levels using sulforhodamine B (SRB) staining in parallel cultures at the time of biomarker measurements, indicated as SRB endpoints. For proliferation assays for adherent cell types, individual cell types are cultured at sub-confluence and relative cell numbers quantified by SRB staining at time points optimized for each system (48 h: 3C and CASM3C systems; 72 h: BT and HDF3CGF systems; 96 h: SAg system). SRB was performed by staining cells with 0.1% SRB after fixation with 10% TCA and reading wells at 560 nm.Viability and proliferation of PBMC (T cells) was quantified by Alamar Blue reduction for the SAg and BT systems. For PBMC viability (referred to as PBMC Cytotoxicity within the assay endpoint names), cells were plated (75,000/well in a 96-well plate) and then chemical samples added for 1 h before addition of activators, SEB and TSST-1 (20 ng/mL final concentration each). Cells were incubated for 90 h. Then, Alamar Blue (20 uL/well) (Invitrogen, Cat DAL1100) was added for 6 h, and the plates were read with a fluorescence microplate reader at 546/580 nm (excitation/emission). For PBMC proliferation, cells were plated and activated as above but incubated for only 16 h prior to addition of Alamar Blue. Plates were read after 6 h.
`Cc1c(C(N)=O)cc([N+](=O)[O-])cc1[N+](=O)[O-]`: the outcome was inactive. As to `Cc1cc(-n2nc3ccc(Cl)cc3n2)c(O)c(C(C)(C)C)c1`, the outcome was inactive.

As for `CC(C)C1OCCN1CCOC(=O)NCCCCCCNC(=O)OCCN1CCOC1C(C)C` (configuration not stated), the result was inactive. In the case of `COc1ccc(C(=O)c2ccccc2O)c(O)c1`, the result was inactive. Turning to `Cc1cccnc1`, the result was inactive. As for `C1CN(CCOCCN2CCOCC2)CCO1`, the outcome was inactive. For `CN(C)Cc1cc(C(C)(C)C)c(O)c(C(C)(C)C)c1`, the outcome was inactive. Still for that read-out and setting: the value for `Sc1nc2ccccc2s1` was “inactive”. On the same count and under the same terms, then `COc1cc(CNC(=O)CCCC/C=C/C(C)C)ccc1O`, with “inactive”; and `CC[N+](CC)(CC(=O)Nc1c(C)cccc1C)Cc1ccccc1` (tested in a mixture with another compound), with “inactive”; and `CCC(C)=NO`, with “inactive”.

Turning to `CC(C)CC(=O)CC(C)CC(C)C` (configuration not stated), the result was inactive. In the case of `CCCCCCCCCC/C=C/C1CC(=O)OC1=O` (configuration not stated), the result was inactive.

Take `O=C(C(=O)c1ccccc1)c1ccccc1`: the outcome was inactive. As for `CN(C)CCC(c1ccc(Cl)cc1)c1ccccn1` (configuration not stated), the outcome was inactive. With `CCC[Si](OC(C)=O)(OC(C)=O)OC(C)=O`, the outcome was inactive. Take `CC[N+](CC)(CC(=O)Nc1c(C)cccc1C)Cc1ccccc1`: the result was inactive. In the case of `OC(C(F)(F)F)(C(F)(F)F)C(O)(C(F)(F)F)C(F)(F)F`, the AC50 is 34.1 µM (active) and 21.9 µM (active).

`COc1ccccc1Oc1c(NS(=O)(=O)c2ccc(C(C)(C)C)cc2)nc(-c2ncccn2)nc1OCCO`: the outcome was inactive. On to `CCCCCCC(O)CCCCCCCCCCC(=O)OC` (configuration not stated), for which the outcome was inactive.

For the molecule `CCCCCCCCCCC1CO1` (configuration not stated), the result was inactive. As for `CCCCC(CC)COC(=O)C=Cc1ccc(OC)cc1` (configuration not stated), the AC50 is 28.5 µM (active) and 20 µM (active). Take `CN(C)c1ccc(C(c2ccccc2)c2ccc(N(C)C)cc2)cc1`: the AC50 is 20 µM (active). On to `CCCCCCCCCCCCCCCCCC[N+](C)(C)C`, for which the AC50 is 5 µM (active). With `COC(=O)/C=C\C(=O)OC`, the result was inactive. Turning to `Oc1cccc2ccccc12`, the outcome was inactive. Take `O=[N+]([O-])c1cc(S(=O)(=O)Nc2ccccc2)ccc1Nc1ccccc1`: the AC50 was 25 µM (active) and 26 µM (active).

The values are drawn from PubChem BioAssay (EPA / NIEHS).
